# This is part of a sample that, as a whole, favours compounds with a hit. Of some 83,000 tested, about 20% had one in any assay.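 Treatment: one concentration, 48 hours, 96-well format. Scoring: percent growth, with anything below 10 considered active.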 Unmarked numbers belong to inactive results. Calls of active or inactive are those of the source.
# System: COLO 205 colon
# Experiment: NCI-60 one-dose screen, 48 h (100 = growth as untreated, 0 = no growth, -100 = all killed)
# Conditions: 10 µM unless noted
row,SMILES,growth
1,O=C1CC(c2ccc(O)c(O)c2)Oc2cc(O)c([C@@H]3O[C@H](CO)[C@@H](O)[C@H](O)[C@H]3O)c(O)c21 (stereo partly specified),108%
2,O=C(NCc1ccccc1)c1ccc2c(c1)NC(=O)[C@@H]1CCCN21,110%
3,CCc1ccc(OCc2ccccc2C(=O)Nc2ccc3nc(C)cc(N)c3c2)cc1,-79% (active)
4,CSc1cccc(NC(=O)Nc2nc3c(C)cccc3s2)c1,120%
5,COC(=O)[C@]1(C)CCC[C@]2(C)[C@H]3C[C@H]4C(C(C)C)=C[C@]3(CC[C@H]21)[C@@H]1C(=O)N(CCC#N)C(=O)[C@@H]14,94.7%
6,CC1=C(CCCOC(=O)NCCCl)C2=C(C)C3(CC3)[C@@](C)(O)C(=O)C2=C1,3.83% (active)
7,Cc1nn(-c2ccc(-c3ccc(OC(F)(F)F)cc3)cc2)c2nc(-c3ccccc3)nc(N)c12,121%
8,O=S(=O)(O)c1ccc(N=NSc2ccc3ccccc3c2)cc1,108%
9,O=c1c2ccccc2n(CC(O)CN2CCCC2)c2c(Br)cccc12 (stereo unspecified),82.4%
10,CS(=O)(=O)O[C@@H]1C(=O)N(c2cc3c4ccccc4ccc3c3ccccc23)[C@H]1c1ccc(F)cn1,48.4%
11,CC(C)(C)c1nn(-c2ccccc2)c2c1COCN2Cc1ccc(Cl)cc1,101%
12,Cc1cc(NC(=O)CNc2nc(Oc3ccc(F)cc3)nc(-c3ccc(F)cc3)n2)ccc1Cl,112%
13,CC(=O)c1cc2c(N)c(C(=O)Nc3ccccn3)sc2nc1C,40.6%
14,O=C(/C(=C/c1ccc([N+](=O)[O-])cc1)SCc1ccc(F)cc1)c1ccc(Cl)cc1,64%
15,Cc1cnc(-c2ccc(-c3ccc(NC(=O)Nc4c(F)cc(F)cc4F)cc3F)c3c2C(=O)NC3)[nH]1,20.5%
16,COc1ccc(Nc2cc(NC(=O)CNc3cc(OC)c(Cl)c(OC)c3Cl)ncn2)cc1,89.5%
17,Nc1n[nH]c2cccc(C#Cc3cccc(NC(=O)c4cc(N5CCOCC5)cc(C(F)(F)F)c4)c3)c12,18.2%

row,SMILES,growth
1,CC(C)(C)CC(C)(C)Cc1ccc(OCCOCC[N+](C)(C)Cc2ccccc2)cc1,-72.3% (active)
2,C=C1C(=O)O[C@H]2[C@H]1CC/C(COC(=O)Nc1nc3ccccc3[nH]1)=C\CC[C@@]1(C)O[C@@H]21,17.3%
3,C=C(C)[C@@H]1CC[C@]2(C(=O)O)CC[C@]3(C)[C@H](CC[C@@H]4[C@@]5(C)C[C@@H](CC#Cc6ccccc6C)C(=O)C(C)(C)[C@@H]5CC[C@]43C)[C@@H]12,-7.56% (active)
4,Clc1ccc2c(NCCCNC3CCCCC3)ccnc2c1,93.5%
5,CN(C)C(CNc1oc(-c2cccc3ccccc23)nc1C#N)c1ccco1 (stereo unspecified),93.1%
6,c1cc(CNC23CC4CC(CC(C4)C2)C3)cc(C[N+](Cc2cccc(CNC34CC5CC(CC(C5)C3)C4)c2)(Cc2cccc(CNC34CC5CC(CC(C5)C3)C4)c2)Cc2cccc(CNC34CC5CC(CC(C5)C3)C4)c2)c1 (stereo unspecified),-40.9% [42 µM] (active)
7,O=C1CCc2ccccc2N1,97.1%
8,Cc1cnc(SCc2ccc(Cl)cc2Cl)nc1Nc1ccc(Cl)c(Cl)c1,117%
9,COc1cc(C2=NN(C(C)=O)C(c3cccc(Nc4ccnc5cc(C(F)(F)F)ccc45)c3)C2)cc(OC)c1OC (stereo unspecified),50.3%
10,CCOC(=O)c1c(-c2ccc(O)cc2)c(C#N)c2c(C#N)c(N)nn2c1N,74.6%
11,CN(C)CCCn1c2c(c3cc(-c4ccco4)ccc3c1=O)C(=O)c1ccccc1-2,52.9%
12,Nc1cc(N)c(S(=O)(=O)O)cc1N=Nc1cc([N+](=O)[O-])ccc1O,108%
13,COc1cc(/C=N/Nc2nc(-c3ccc(F)cc3)c(C#N)c(N3CCOCC3)n2)ccc1O,101%
14,COc1cc(-c2csc(NC(=O)Nc3ccc(Cl)cc3)n2)cc(OC)c1OC,13.2%
15,CCOC(=O)c1ccc(Nc2ncnc3ccc(NC(=O)c4ccccc4)cc23)cc1,104%
16,COC(=O)/C=C/c1cc(OC(C)=O)c2c(c1)C(C(=O)OC)C(c1ccc(OC(C)=O)c(OC(C)=O)c1)O2 (stereo unspecified),38.9%

# System: DU-145 prostate
# Experiment: as above
# Conditions: 10 µM unless noted
row,SMILES,growth
1,O=C1CC(c2ccc(O)c(O)c2)Oc2cc(O)c([C@@H]3O[C@H](CO)[C@@H](O)[C@H](O)[C@H]3O)c(O)c21 (stereo partly specified),105%
2,O=C(NCc1ccccc1)c1ccc2c(c1)NC(=O)[C@@H]1CCCN21,99.7%
3,CCc1ccc(OCc2ccccc2C(=O)Nc2ccc3nc(C)cc(N)c3c2)cc1,-96.3% (active)
4,CSc1cccc(NC(=O)Nc2nc3c(C)cccc3s2)c1,114%
5,COC(=O)[C@]1(C)CCC[C@]2(C)[C@H]3C[C@H]4C(C(C)C)=C[C@]3(CC[C@H]21)[C@@H]1C(=O)N(CCC#N)C(=O)[C@@H]14,99.4%
6,CC1=C(CCCOC(=O)NCCCl)C2=C(C)C3(CC3)[C@@](C)(O)C(=O)C2=C1,12.4%
7,COc1ccc2[nH]c(-c3ccccc3)c(C=C(C#N)C#N)c2c1,35.2%
8,Cc1nn(-c2ccc(-c3ccc(OC(F)(F)F)cc3)cc2)c2nc(-c3ccccc3)nc(N)c12,104%
9,O=S(=O)(O)c1ccc(N=NSc2ccc3ccccc3c2)cc1,103%
10,O=c1c2ccccc2n(CC(O)CN2CCCC2)c2c(Br)cccc12 (stereo unspecified),105%
11,CS(=O)(=O)O[C@@H]1C(=O)N(c2cc3c4ccccc4ccc3c3ccccc23)[C@H]1c1ccc(F)cn1,11.5%
12,CC(C)(C)c1nn(-c2ccccc2)c2c1COCN2Cc1ccc(Cl)cc1,103%
13,Cc1cc(NC(=O)CNc2nc(Oc3ccc(F)cc3)nc(-c3ccc(F)cc3)n2)ccc1Cl,112%
14,CC(=O)c1cc2c(N)c(C(=O)Nc3ccccn3)sc2nc1C,90.8%
15,CCOC(=O)c1sc(/N=C2\NC(=O)/C(=C/c3ccc(N4CCN(C)CC4)cc3)S2)nc1C,97.3%
16,O=C(/C(=C/c1ccc([N+](=O)[O-])cc1)SCc1ccc(F)cc1)c1ccc(Cl)cc1,87.5%
17,Cc1cnc(-c2ccc(-c3ccc(NC(=O)Nc4c(F)cc(F)cc4F)cc3F)c3c2C(=O)NC3)[nH]1,7.83% (active)
18,COc1ccc(Nc2cc(NC(=O)CNc3cc(OC)c(Cl)c(OC)c3Cl)ncn2)cc1,98.8%
19,Nc1n[nH]c2cccc(C#Cc3cccc(NC(=O)c4cc(N5CCOCC5)cc(C(F)(F)F)c4)c3)c12,64.6%

row,SMILES,growth
1,CC(C)(C)CC(C)(C)Cc1ccc(OCCOCC[N+](C)(C)Cc2ccccc2)cc1,53.4%
2,CCOCc1cc(C(C)(C)C)ccc1O,110%
3,C=C1C(=O)O[C@H]2[C@H]1CC/C(COC(=O)Nc1nc3ccccc3[nH]1)=C\CC[C@@]1(C)O[C@@H]21,36.3%
4,C=C(C)[C@@H]1CC[C@]2(C(=O)n3ccnc3)CC[C@]3(C)[C@H](CC[C@@H]4[C@@]5(C)CCCNC(C)(C)[C@@H]5CC[C@]43C)[C@@H]12,37%
5,C=C(C)[C@@H]1CC[C@]2(C(=O)O)CC[C@]3(C)[C@H](CC[C@@H]4[C@@]5(C)C[C@@H](CC#Cc6ccccc6C)C(=O)C(C)(C)[C@@H]5CC[C@]43C)[C@@H]12,34.4%
6,Clc1ccc2c(NCCCNC3CCCCC3)ccnc2c1,101%
7,CN(C)C(CNc1oc(-c2cccc3ccccc23)nc1C#N)c1ccco1 (stereo unspecified),98.7%
8,c1cc(CNC23CC4CC(CC(C4)C2)C3)cc(C[N+](Cc2cccc(CNC34CC5CC(CC(C5)C3)C4)c2)(Cc2cccc(CNC34CC5CC(CC(C5)C3)C4)c2)Cc2cccc(CNC34CC5CC(CC(C5)C3)C4)c2)c1 (stereo unspecified),-4.07% [42 µM] (active)
9,O=C1CCc2ccccc2N1,103%
10,Cc1cnc(SCc2ccc(Cl)cc2Cl)nc1Nc1ccc(Cl)c(Cl)c1,95.1%
11,COc1cc(C2=NN(C(C)=O)C(c3cccc(Nc4ccnc5cc(C(F)(F)F)ccc45)c3)C2)cc(OC)c1OC (stereo unspecified),55%
12,CCOC(=O)c1c(-c2ccc(O)cc2)c(C#N)c2c(C#N)c(N)nn2c1N,83%
13,CN(C)CCCn1c2c(c3cc(-c4ccco4)ccc3c1=O)C(=O)c1ccccc1-2,66.8%
14,Nc1cc(N)c(S(=O)(=O)O)cc1N=Nc1cc([N+](=O)[O-])ccc1O,111%
15,COc1cc(/C=N/Nc2nc(-c3ccc(F)cc3)c(C#N)c(N3CCOCC3)n2)ccc1O,96.3%
16,COc1cc(-c2csc(NC(=O)Nc3ccc(Cl)cc3)n2)cc(OC)c1OC,36.3%
17,N#CCNc1ccc(C(=O)O)cc1,113%
18,CCOC(=O)c1ccc(Nc2ncnc3ccc(NC(=O)c4ccccc4)cc23)cc1,105%
19,COC(=O)/C=C/c1cc(OC(C)=O)c2c(c1)C(C(=O)OC)C(c1ccc(OC(C)=O)c(OC(C)=O)c1)O2 (stereo unspecified),11.2%

# — PubChem BioAssay (NCI)
